{"source": "the supplement of paper PMC12067093", "about": "“Discovery and optimisation of a covalent ligand for TRIM25 and its application to targeted protein ubiquitination” (Chemical Science, 2025)", "note": "Of roughly 21,000 targets only a part is listed; those with the largest changes were picked by preference.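 Note: competitive profiling in live THP-1 cells: cysteine peptides tagged with an iodoacetamide desthiobiotin (IA-DTB) probe, intensity after compound treatment relative to DMSO-treated cells.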", "data": [{"compound": "Cc1cc(ccc1-c1ccccc1)C(=O)N1CCCN(CC1)C(=O)CCl [compound 10]", "test": "probe-labelled cysteine peptide fold change vs DMSO (competition) (log2 fold change); higher = less target engagement (more negative = stronger competition)", "conditions": "50 µM; THP-1; incubation time: 4 h", "values": [{"target": "GEMIN5_Q8TEQ6_82_VSGFTFSHHPGQYNLCATSSDDGTVK (UniProt Q8TEQ6)", "probe-labelled cysteine peptide fold change": 0.148}, {"target": "FKBP8_Q14318_274_CLNNLAASQLK (UniProt Q14318)", "probe-labelled cysteine peptide fold change": -0.0462}, {"target": "GSDMD_P57764_38_RVVQELDHGGEFIPVTSLQSSTGFQPYCLVVR (UniProt P57764)", "sequence (P57764 whole entry, looked up)": "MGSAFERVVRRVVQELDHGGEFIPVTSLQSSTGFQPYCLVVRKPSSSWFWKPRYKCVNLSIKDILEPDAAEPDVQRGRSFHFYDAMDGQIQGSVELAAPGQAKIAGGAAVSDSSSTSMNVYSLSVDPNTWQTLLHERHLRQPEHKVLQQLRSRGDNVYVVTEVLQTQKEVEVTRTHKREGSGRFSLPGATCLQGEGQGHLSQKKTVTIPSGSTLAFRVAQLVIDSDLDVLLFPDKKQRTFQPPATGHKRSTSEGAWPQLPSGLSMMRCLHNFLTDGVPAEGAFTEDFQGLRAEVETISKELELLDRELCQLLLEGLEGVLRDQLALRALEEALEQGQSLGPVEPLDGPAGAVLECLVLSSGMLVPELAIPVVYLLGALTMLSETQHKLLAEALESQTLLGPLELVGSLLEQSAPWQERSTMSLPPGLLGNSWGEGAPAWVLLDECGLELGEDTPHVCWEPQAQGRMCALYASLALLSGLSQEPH", "probe-labelled cysteine peptide fold change": -0.375}, {"target": "GTF2B_Q00403_34+37_AGDMICPECGLVVGDR (UniProt Q00403)", "sequence (Q00403 whole entry, looked up)": "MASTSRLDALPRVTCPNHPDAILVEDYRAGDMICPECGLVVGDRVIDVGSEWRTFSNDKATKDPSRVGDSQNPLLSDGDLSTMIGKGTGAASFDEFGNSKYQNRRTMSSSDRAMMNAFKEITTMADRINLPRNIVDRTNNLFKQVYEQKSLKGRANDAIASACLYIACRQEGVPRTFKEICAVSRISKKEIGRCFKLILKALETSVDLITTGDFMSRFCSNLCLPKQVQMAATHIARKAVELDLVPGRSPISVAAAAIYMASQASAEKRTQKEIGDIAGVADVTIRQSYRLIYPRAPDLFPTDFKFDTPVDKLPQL", "probe-labelled cysteine peptide fold change": 0.0895}, {"target": "GSK3B_P49841_335_LTPLEACAHSFFDELRDPNVK (UniProt P49841)", "probe-labelled cysteine peptide fold change": 0.0393}, {"target": "GNAI2_P04899_326_EIYTHFTCATDTK (UniProt P04899)", "sequence (P04899 whole entry, looked up)": "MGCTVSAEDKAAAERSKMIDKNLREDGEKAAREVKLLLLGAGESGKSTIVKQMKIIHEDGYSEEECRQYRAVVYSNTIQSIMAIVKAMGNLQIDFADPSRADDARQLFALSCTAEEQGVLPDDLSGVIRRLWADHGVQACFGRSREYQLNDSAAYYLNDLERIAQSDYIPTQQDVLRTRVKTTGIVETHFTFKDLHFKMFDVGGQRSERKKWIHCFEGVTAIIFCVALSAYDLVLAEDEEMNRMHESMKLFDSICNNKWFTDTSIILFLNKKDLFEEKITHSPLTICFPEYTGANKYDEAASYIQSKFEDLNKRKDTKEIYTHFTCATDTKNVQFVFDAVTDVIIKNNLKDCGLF", "probe-labelled cysteine peptide fold change": -0.0637}, {"target": "GDAP2_Q9NXN4_148_TAAESSLYSCYR (UniProt Q9NXN4)", "sequence (Q9NXN4 whole entry, looked up)": "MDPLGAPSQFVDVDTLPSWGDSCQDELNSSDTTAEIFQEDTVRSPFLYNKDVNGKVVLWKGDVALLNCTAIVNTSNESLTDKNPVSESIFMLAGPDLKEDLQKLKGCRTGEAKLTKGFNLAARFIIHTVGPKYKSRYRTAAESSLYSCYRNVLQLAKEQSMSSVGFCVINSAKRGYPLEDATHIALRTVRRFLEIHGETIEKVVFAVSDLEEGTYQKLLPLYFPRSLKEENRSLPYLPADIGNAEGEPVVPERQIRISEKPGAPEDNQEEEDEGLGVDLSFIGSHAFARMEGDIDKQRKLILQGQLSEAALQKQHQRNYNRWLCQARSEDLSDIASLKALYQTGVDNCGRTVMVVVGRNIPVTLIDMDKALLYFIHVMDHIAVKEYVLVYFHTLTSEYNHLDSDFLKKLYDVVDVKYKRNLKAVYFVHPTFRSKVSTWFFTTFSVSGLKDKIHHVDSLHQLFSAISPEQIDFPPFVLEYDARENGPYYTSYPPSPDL", "probe-labelled cysteine peptide fold change": 0.00868}, {"target": "GPC4_O75487_341_VFQGCGPPK (UniProt O75487)", "probe-labelled cysteine peptide fold change": -0.0603}, {"target": "GATD1_Q8NB37_94_YHALLIPSCPGALTDLASSGSLAR (UniProt Q8NB37)", "sequence (Q8NB37 whole entry, looked up)": "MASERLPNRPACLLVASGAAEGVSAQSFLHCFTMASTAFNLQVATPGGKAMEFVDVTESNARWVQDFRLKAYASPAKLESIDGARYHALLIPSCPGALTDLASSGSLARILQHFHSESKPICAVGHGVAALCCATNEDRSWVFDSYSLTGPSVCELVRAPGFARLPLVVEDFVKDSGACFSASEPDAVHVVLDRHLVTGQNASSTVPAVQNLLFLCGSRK", "probe-labelled cysteine peptide fold change": -0.00276}, {"target": "HDHD3_Q9BSH5_109_DFSHPCTWQVLDGAEDTLR (UniProt Q9BSH5)", "sequence (Q9BSH5 whole entry, looked up)": "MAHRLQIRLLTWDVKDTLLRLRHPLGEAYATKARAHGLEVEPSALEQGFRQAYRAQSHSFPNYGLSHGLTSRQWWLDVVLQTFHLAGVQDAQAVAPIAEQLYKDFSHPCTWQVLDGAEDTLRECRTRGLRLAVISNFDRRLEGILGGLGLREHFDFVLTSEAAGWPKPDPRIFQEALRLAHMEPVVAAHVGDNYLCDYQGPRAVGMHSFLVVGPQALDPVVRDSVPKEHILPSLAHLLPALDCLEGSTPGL", "probe-labelled cysteine peptide fold change": -1.92}, {"target": "FSCN1_Q16658_226_VAFRDCEGR (UniProt Q16658)", "probe-labelled cysteine peptide fold change": -0.563}, {"target": "GFPT1_Q06210_264_VDSTTCLFPVEEK (UniProt Q06210)", "probe-labelled cysteine peptide fold change": 0.203}, {"target": "FGR_P09769_415_LIKDDEYNPCQGSK (UniProt P09769)", "sequence (P09769 whole entry, looked up)": "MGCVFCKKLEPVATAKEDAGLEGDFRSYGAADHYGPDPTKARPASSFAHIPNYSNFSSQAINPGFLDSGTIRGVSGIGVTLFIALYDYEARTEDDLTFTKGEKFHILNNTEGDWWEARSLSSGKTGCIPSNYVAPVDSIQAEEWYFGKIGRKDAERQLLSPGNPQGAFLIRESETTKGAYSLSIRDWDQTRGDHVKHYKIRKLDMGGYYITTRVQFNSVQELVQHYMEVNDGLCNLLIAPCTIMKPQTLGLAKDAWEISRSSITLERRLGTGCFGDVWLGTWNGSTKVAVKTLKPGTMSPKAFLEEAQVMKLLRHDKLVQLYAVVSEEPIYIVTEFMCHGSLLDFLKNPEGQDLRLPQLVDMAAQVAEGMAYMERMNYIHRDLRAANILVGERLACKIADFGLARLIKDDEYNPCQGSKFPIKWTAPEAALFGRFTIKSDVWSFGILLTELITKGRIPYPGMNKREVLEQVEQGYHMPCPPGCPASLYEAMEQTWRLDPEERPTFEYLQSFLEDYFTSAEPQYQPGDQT", "probe-labelled cysteine peptide fold change": -0.205}, {"target": "GTF3C5_Q9Y5Q8_75_DPYCHPVCANR (UniProt Q9Y5Q8)", "probe-labelled cysteine peptide fold change": 0.621}, {"target": "GOLGA4_Q13439_1085_ILLFGCEK (UniProt Q13439)", "probe-labelled cysteine peptide fold change": 0.095}, {"target": "GCLM_P48507_35+46_CPSTHSEELHDCIQK (UniProt P48507)", "probe-labelled cysteine peptide fold change": -0.843}, {"target": "GATD3B_A0A0B4J2D5_177_EFHQAGKPIGLCCIAPVLAAK<|>GATD3A_P0DPI2_177_EFHQAGKPIGLCCIAPVLAAK (UniProt P0DPI2)", "probe-labelled cysteine peptide fold change": -1.98}, {"target": "FOS_P01100_204_EKLEFILAAHRPACK (UniProt P01100)", "sequence (P01100 whole entry)": "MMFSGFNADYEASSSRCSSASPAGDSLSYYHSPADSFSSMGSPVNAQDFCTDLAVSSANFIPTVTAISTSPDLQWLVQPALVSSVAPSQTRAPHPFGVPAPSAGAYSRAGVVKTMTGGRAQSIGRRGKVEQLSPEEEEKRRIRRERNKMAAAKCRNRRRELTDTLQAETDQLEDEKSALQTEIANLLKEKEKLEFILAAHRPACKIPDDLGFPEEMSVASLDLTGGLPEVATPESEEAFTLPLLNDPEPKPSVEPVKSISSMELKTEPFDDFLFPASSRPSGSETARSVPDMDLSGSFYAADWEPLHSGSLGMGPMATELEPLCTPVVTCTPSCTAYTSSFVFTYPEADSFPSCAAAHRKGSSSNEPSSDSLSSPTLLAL", "probe-labelled cysteine peptide fold change": 1.53}, {"target": "HERC4_Q5GLZ8_58+60_HTVFVLDDGTVYTCGCNDLGQLGHEK (UniProt Q5GLZ8)", "probe-labelled cysteine peptide fold change": -1.05}, {"target": "GSTP1_P09211_102_DQQEAALVDMVNDGVEDLRCK (UniProt P09211)", "probe-labelled cysteine peptide fold change": 1.08}, {"target": "GRHPR_Q9UBQ7_29_AADCEVEQWDSDEPIPAK (UniProt Q9UBQ7)", "sequence (Q9UBQ7 whole entry, looked up)": "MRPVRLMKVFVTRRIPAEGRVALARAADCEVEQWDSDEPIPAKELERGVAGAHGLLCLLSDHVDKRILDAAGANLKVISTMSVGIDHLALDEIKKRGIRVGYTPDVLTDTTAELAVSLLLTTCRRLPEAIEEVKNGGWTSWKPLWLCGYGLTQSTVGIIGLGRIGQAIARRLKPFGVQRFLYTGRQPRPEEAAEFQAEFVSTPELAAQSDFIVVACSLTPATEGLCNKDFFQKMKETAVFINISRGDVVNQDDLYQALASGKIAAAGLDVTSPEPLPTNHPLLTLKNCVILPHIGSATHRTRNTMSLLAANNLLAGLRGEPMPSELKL", "probe-labelled cysteine peptide fold change": -0.167}, {"target": "HERC2_O95714_1201_ERDDHEELAWPGIMESFFTGQNCR (UniProt O95714)", "probe-labelled cysteine peptide fold change": -0.244}, {"target": "FHL2_Q14192_275_GFLTERDDILCPDCGK (UniProt Q14192)", "sequence (Q14192 whole entry, looked up)": "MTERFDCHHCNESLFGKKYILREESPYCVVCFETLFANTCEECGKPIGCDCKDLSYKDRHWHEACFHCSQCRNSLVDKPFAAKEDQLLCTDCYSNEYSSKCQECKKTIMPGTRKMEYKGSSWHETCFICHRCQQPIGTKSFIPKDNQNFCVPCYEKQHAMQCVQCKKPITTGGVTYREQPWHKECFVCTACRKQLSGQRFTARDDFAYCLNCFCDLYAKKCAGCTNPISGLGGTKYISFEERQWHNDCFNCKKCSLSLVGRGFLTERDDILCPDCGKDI", "probe-labelled cysteine peptide fold change": -0.163}, {"target": "HDDC3_Q8N4P3_133_CTPEGWSEHR (UniProt Q8N4P3)", "sequence (Q8N4P3 whole entry)": "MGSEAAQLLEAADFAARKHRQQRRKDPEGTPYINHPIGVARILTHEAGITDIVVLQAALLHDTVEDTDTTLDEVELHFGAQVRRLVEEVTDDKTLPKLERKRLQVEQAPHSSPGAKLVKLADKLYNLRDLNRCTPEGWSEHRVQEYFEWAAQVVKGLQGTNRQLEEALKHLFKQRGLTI", "probe-labelled cysteine peptide fold change": -0.00995}, {"target": "HDAC10_Q969S8_23_LLWDDPECEIERPER (UniProt Q969S8)", "sequence (Q969S8 whole entry, looked up)": "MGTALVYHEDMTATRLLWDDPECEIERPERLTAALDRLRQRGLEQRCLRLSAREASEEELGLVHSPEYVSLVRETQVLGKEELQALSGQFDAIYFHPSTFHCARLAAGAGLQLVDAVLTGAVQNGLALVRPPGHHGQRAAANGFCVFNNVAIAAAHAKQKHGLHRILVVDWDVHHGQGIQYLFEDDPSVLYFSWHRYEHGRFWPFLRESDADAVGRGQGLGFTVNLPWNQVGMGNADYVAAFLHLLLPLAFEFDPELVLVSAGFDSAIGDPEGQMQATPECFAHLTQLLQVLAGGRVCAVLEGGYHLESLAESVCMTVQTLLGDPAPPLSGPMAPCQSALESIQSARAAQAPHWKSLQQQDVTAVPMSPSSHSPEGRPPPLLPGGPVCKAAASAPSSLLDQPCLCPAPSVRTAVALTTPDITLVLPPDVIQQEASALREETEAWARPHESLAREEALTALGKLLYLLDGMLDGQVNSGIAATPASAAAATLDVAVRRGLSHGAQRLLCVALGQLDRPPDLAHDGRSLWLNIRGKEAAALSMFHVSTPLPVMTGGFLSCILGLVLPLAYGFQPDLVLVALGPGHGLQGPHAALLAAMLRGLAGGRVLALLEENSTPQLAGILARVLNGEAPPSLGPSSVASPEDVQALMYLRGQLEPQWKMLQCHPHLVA", "probe-labelled cysteine peptide fold change": -0.208}, {"target": "GFI1_Q99684_155_GAGLGLFCEPAPEPGHPAALYGPK (UniProt Q99684)", "sequence (Q99684 whole entry, looked up)": "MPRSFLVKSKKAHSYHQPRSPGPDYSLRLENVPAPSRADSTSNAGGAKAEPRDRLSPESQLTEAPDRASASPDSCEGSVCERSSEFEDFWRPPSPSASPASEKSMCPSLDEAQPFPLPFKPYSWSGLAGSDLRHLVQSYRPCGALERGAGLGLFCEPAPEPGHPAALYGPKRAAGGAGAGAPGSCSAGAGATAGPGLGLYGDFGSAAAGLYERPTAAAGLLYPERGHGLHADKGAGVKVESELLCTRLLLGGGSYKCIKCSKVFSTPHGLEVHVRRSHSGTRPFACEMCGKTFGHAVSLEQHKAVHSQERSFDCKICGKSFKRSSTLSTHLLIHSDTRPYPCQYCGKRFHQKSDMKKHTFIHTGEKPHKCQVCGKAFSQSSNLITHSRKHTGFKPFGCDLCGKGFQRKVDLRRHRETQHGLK", "probe-labelled cysteine peptide fold change": 1.62}, {"target": "GSPT1_P15170_464_TAGTICLETFK (UniProt P15170)", "probe-labelled cysteine peptide fold change": 0.0941}]}]}
